Laboratory results published in the supplement of paper PMC4466140.

Legend:
Test in all cases: SPOT peptide array binding signal intensity (averaged, normalized) (arbitrary units (background-subtracted, floor 0; scale differs between SH3 domains)); higher = stronger binding of the SH3 domain to the peptide
[1] = biological target: AgAbp1
Method in brief: (§1)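 Binding signal is given in arbitrary units that differ between domains and is the normalized, background-subtracted spot intensity averaged across replicates. Each GST-SH3 fusion from one of four yeast species was made in E. coli BL21(DE3), purified on glutathione Sepharose and incubated at 10 μg/ml overnight at 4°C on cellulose-bound synthetic 15-mer peptides in which cysteines were replaced by serines. Detection used anti-GST antibody, an HRP anti-mouse secondary and luminol, followed by imaging and Genespotter quantification.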

[2] = biological target: AgBbc1
Method in brief: as §1

[3] = biological target: AgBem1-D1
Method in brief: as §1

[4] = biological target: AgBzz1-D1
Method in brief: as §1

[5] = biological target: AgBzz1-D2
Method in brief: as §1

[6] = biological target: AgCyk3
Method in brief: as §1

[7] = biological target: AgFus1
Method in brief: as §1

[8] = biological target: AgHof1
Method in brief: as §1

[9] = biological target: AgHse1
Method in brief: as §1

[10] = biological target: AgLsb1
Method in brief: as §1

[11] = biological target: AgLsb4
Method in brief: as §1

[12] = biological target: AgMyo5
Method in brief: as §1

[13] = biological target: AgNbp2
Method in brief: as §1

[14] = biological target: AgRvs167
Method in brief: as §1

[15] = biological target: AgSho1
Method in brief: as §1

[16] = biological target: AgSla1-D1-D2
Method in brief: as §1

[17] = biological target: AgSla1-D3
Method in brief: as §1

[18] = biological target: CaAbp1-D1
Method in brief: as §1

[19] = biological target: CaAbp1-D2
Method in brief: as §1

[20] = biological target: CaBbc1
Method in brief: as §1

[21] = biological target: CaBem1-D1
Method in brief: as §1

[22] = biological target: CaBzz1-D1
Method in brief: as §1

[23] = biological target: CaBzz1-D2
Method in brief: as §1

[24] = biological target: CaCyk3
Method in brief: as §1

[25] = biological target: CaFus1
Method in brief: as §1

[26] = biological target: CaHof1
Method in brief: as §1

[27] = biological target: CaHse1
Method in brief: as §1

[28] = biological target: CaLsb1
Method in brief: as §1

[29] = biological target: CaLsb4
Method in brief: as §1

[30] = biological target: CaMyo5
Method in brief: as §1

[31] = biological target: CaNbp2
Method in brief: as §1

[32] = biological target: CaRvs167
Method in brief: as §1

[33] = biological target: CaRvs167-3
Method in brief: as §1

[34] = biological target: CaSho1
Method in brief: as §1

[35] = biological target: CaSla1-D1-D2
Method in brief: as §1

[36] = biological target: CaSla1-D3
Method in brief: as §1

[37] = biological target: ScAbp1
Method in brief: as §1

[38] = biological target: ScBbc1
Method in brief: as §1

[39] = biological target: ScBem1-D1
Method in brief: as §1

[40] = biological target: ScBzz1-D1
Method in brief: as §1

[41] = biological target: ScBzz1-D2
Method in brief: as §1

[42] = biological target: ScCyk3
Method in brief: as §1

[43] = biological target: ScFus1
Method in brief: as §1

[44] = biological target: ScHof1
Method in brief: as §1

[45] = biological target: ScHse1
Method in brief: as §1

[46] = biological target: ScLsb1
Method in brief: as §1

[47] = biological target: ScLsb2
Method in brief: as §1

[48] = biological target: ScLsb3
Method in brief: as §1

[49] = biological target: ScLsb4
Method in brief: as §1

[50] = biological target: ScMyo3
Method in brief: as §1

[51] = biological target: ScMyo5
Method in brief: as §1

[52] = biological target: ScNbp2
Method in brief: as §1

[53] = biological target: ScPex13
Method in brief: as §1

[54] = biological target: ScRvs167
Method in brief: as §1

[55] = biological target: ScSho1
Method in brief: as §1

[56] = biological target: ScSla1-D1-D2
Method in brief: as §1

[57] = biological target: ScSla1-D3
Method in brief: as §1

[58] = biological target: SpAbp1-D1
Method in brief: as §1

[59] = biological target: SpBbc1
Method in brief: as §1

[60] = biological target: SpBzz1-D1
Method in brief: as §1

[61] = biological target: SpBzz1-D2
Method in brief: as §1

[62] = biological target: SpCyk3
Method in brief: as §1

[63] = biological target: SpHof1
Method in brief: as §1

[64] = biological target: SpHof1-2
Method in brief: as §1

[65] = biological target: SpHof1-3
Method in brief: as §1

[66] = biological target: SpHse1
Method in brief: as §1

[67] = biological target: SpLsb1
Method in brief: as §1

[68] = biological target: SpLsb4
Method in brief: as §1

[69] = biological target: SpMyo1
Method in brief: as §1

[70] = biological target: SpNbp2
Method in brief: as §1

[71] = biological target: SpPex13
Method in brief: as §1

[72] = biological target: SpRvs167
Method in brief: as §1

[73] = biological target: SpSla1-D1-D2
Method in brief: as §1

[74] = biological target: SpSla1-D3
Method in brief: as §1

RKRAPTPPAPSRSEK
SPOT peptide array binding signal intensity [1]: 639 | SPOT peptide array binding signal intensity [2]: 146 | SPOT peptide array binding signal intensity [3]: 112 | SPOT peptide array binding signal intensity [4]: 128 | SPOT peptide array binding signal intensity [5]: 98 | SPOT peptide array binding signal intensity [6]: 2 | SPOT peptide array binding signal intensity [7]: ≤ 0 | SPOT peptide array binding signal intensity [8]: 25 | SPOT peptide array binding signal intensity [9]: 171 | SPOT peptide array binding signal intensity [10]: 253 | SPOT peptide array binding signal intensity [11]: 35.5 | SPOT peptide array binding signal intensity [12]: 0.5 | SPOT peptide array binding signal intensity [13]: 1300 | SPOT peptide array binding signal intensity [14]: 4.33 | SPOT peptide array binding signal intensity [15]: 5 | SPOT peptide array binding signal intensity [16]: 167 | SPOT peptide array binding signal intensity [17]: 21.8 | SPOT peptide array binding signal intensity [18]: 3830 | SPOT peptide array binding signal intensity [19]: 3240 | SPOT peptide array binding signal intensity [20]: 426 | SPOT peptide array binding signal intensity [21]: 306 | SPOT peptide array binding signal intensity [22]: 2860 | SPOT peptide array binding signal intensity [23]: 3180 | SPOT peptide array binding signal intensity [24]: 12 | SPOT peptide array binding signal intensity [25]: 106 | SPOT peptide array binding signal intensity [26]: 0.25 | SPOT peptide array binding signal intensity [27]: 3.25 | SPOT peptide array binding signal intensity [28]: 5.5 | SPOT peptide array binding signal intensity [29]: 249 | SPOT peptide array binding signal intensity [30]: 3.5 | SPOT peptide array binding signal intensity [31]: 797 | SPOT peptide array binding signal intensity [32]: 27.8 | SPOT peptide array binding signal intensity [33]: 20.2 | SPOT peptide array binding signal intensity [34]: 4 | SPOT peptide array binding signal intensity [35]: 1150 | SPOT peptide array binding signal intensity [36]: ≤ 0 | SPOT peptide array binding signal intensity [37]: 187 | SPOT peptide array binding signal intensity [38]: 114 | SPOT peptide array binding signal intensity [39]: 21.5 | SPOT peptide array binding signal intensity [40]: 128 | SPOT peptide array binding signal intensity [41]: 26 | SPOT peptide array binding signal intensity [42]: 9.5 | SPOT peptide array binding signal intensity [43]: ≤ 0 | SPOT peptide array binding signal intensity [44]: 0.75 | SPOT peptide array binding signal intensity [45]: 762 | SPOT peptide array binding signal intensity [46]: 89.5 | SPOT peptide array binding signal intensity [47]: 6 | SPOT peptide array binding signal intensity [48]: 1010 | SPOT peptide array binding signal intensity [49]: 31.5 | SPOT peptide array binding signal intensity [50]: 5 | SPOT peptide array binding signal intensity [51]: 1.5 | SPOT peptide array binding signal intensity [52]: 2100 | SPOT peptide array binding signal intensity [53]: 30.5 | SPOT peptide array binding signal intensity [54]: 544 | SPOT peptide array binding signal intensity [55]: 172 | SPOT peptide array binding signal intensity [56]: 1970 | SPOT peptide array binding signal intensity [57]: 46.5 | SPOT peptide array binding signal intensity [58]: 1150 | SPOT peptide array binding signal intensity [59]: ≤ 0 | SPOT peptide array binding signal intensity [60]: 428

PKRRAPPPVPKKPSS
SPOT peptide array binding signal intensity [1]: 5860 | SPOT peptide array binding signal intensity [2]: 1440 | SPOT peptide array binding signal intensity [3]: 221 | SPOT peptide array binding signal intensity [4]: 2030 | SPOT peptide array binding signal intensity [5]: 987 | SPOT peptide array binding signal intensity [6]: 1 | SPOT peptide array binding signal intensity [7]: 21.5 | SPOT peptide array binding signal intensity [8]: 530 | SPOT peptide array binding signal intensity [9]: 122 | SPOT peptide array binding signal intensity [10]: 784 | SPOT peptide array binding signal intensity [11]: 158 | SPOT peptide array binding signal intensity [12]: 73.5 | SPOT peptide array binding signal intensity [13]: 5620 | SPOT peptide array binding signal intensity [14]: 100 | SPOT peptide array binding signal intensity [15]: 479 | SPOT peptide array binding signal intensity [16]: 96 | SPOT peptide array binding signal intensity [17]: 856 | SPOT peptide array binding signal intensity [18]: 2910 | SPOT peptide array binding signal intensity [19]: 5120 | SPOT peptide array binding signal intensity [20]: 1940 | SPOT peptide array binding signal intensity [21]: 110 | SPOT peptide array binding signal intensity [22]: 6700 | SPOT peptide array binding signal intensity [23]: 5750 | SPOT peptide array binding signal intensity [24]: 142 | SPOT peptide array binding signal intensity [25]: 188 | SPOT peptide array binding signal intensity [26]: 0.5 | SPOT peptide array binding signal intensity [27]: 788 | SPOT peptide array binding signal intensity [28]: 0.5 | SPOT peptide array binding signal intensity [29]: 2470 | SPOT peptide array binding signal intensity [30]: 2 | SPOT peptide array binding signal intensity [31]: 3070 | SPOT peptide array binding signal intensity [32]: 104 | SPOT peptide array binding signal intensity [33]: 7.5 | SPOT peptide array binding signal intensity [34]: 93 | SPOT peptide array binding signal intensity [35]: 3270 | SPOT peptide array binding signal intensity [36]: 1040 | SPOT peptide array binding signal intensity [37]: 3020 | SPOT peptide array binding signal intensity [38]: 651 | SPOT peptide array binding signal intensity [39]: 40 | SPOT peptide array binding signal intensity [40]: 2560 | SPOT peptide array binding signal intensity [41]: 83.5 | SPOT peptide array binding signal intensity [42]: 6 | SPOT peptide array binding signal intensity [43]: 14 | SPOT peptide array binding signal intensity [44]: ≤ 0 | SPOT peptide array binding signal intensity [45]: 326 | SPOT peptide array binding signal intensity [46]: 488 | SPOT peptide array binding signal intensity [47]: 800 | SPOT peptide array binding signal intensity [48]: 4240 | SPOT peptide array binding signal intensity [49]: 78.5 | SPOT peptide array binding signal intensity [50]: 865 | SPOT peptide array binding signal intensity [51]: 436 | SPOT peptide array binding signal intensity [52]: 5110 | SPOT peptide array binding signal intensity [53]: 560 | SPOT peptide array binding signal intensity [54]: 1250 | SPOT peptide array binding signal intensity [55]: 1580 | SPOT peptide array binding signal intensity [56]: 3720 | SPOT peptide array binding signal intensity [57]: 1510 | SPOT peptide array binding signal intensity [58]: 1910 | SPOT peptide array binding signal intensity [59]: 144 | SPOT peptide array binding signal intensity [60]: 2040 | SPOT peptide array binding signal intensity [61]: 863 | SPOT peptide array binding signal intensity [62]: 2.5 | SPOT peptide array binding signal intensity [63]: 165 | SPOT peptide array binding signal intensity [64]: 21 | SPOT peptide array binding signal intensity [65]: 290 | SPOT peptide array binding signal intensity [66]: 143 | SPOT peptide array binding signal intensity [67]: 1820 | SPOT peptide array binding signal intensity [68]: 1020 | SPOT peptide array binding signal intensity [69]: 584 | SPOT peptide array binding signal intensity [70]: 38.5 | SPOT peptide array binding signal intensity [71]: 11 | SPOT peptide array binding signal intensity [72]: 803 | SPOT peptide array binding signal intensity [73]: 1990 | SPOT peptide array binding signal intensity [74]: ≤ 0
